Test results taken from PubChem BioAssay (NCATS).
Inconclusive results are not listed. Entries that show only a call come without a potency. The source made the active and inactive calls. Unless noted, calls come from the whole dose curve; as a rule, active = well fitted curve in the direction sought with a large enough effect; inconclusive = small, poorly fitted or top-dose-only effect, or another doubt; inactive = no such curve, though single readings can be large; an effect the other way counts as inactive or inconclusive.

Key:
[1] = qHTS assay for measurement of the activity of small molecule inhibitors on Zika virus induced Caspase-3 activity in human astrocytoma cells (AID 1224859); note: potency is the fitted concentration of half-maximal effect
Outline: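 Human SNB-19 astrocytoma cells in RPMI 1640 with 10% FBS receive compound one hour ahead of Zika virus at 2 FFU/cell. After 6 h infection, caspase-3/7 activity is detected by Caspase-Glo luminescence.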

[2] = qHTS Screen of the MIPE 4.0 Collection Against Ewings Sarcoma (TC32) (AID 1259256); note: nearly all actives have a fitted effect of over 45% in size; note: potency is the fitted concentration of half-maximal effect
Outline: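 Compound titrations go onto adherent log-phase cells 4 h after seeding, incubate 48 h at 37C, then CellTiter-Glo luminescence reports viability relative to DMSO and cell-free controls.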

[3] = P-glycoprotein substrates identified in KB-8-5-11 adenocarcinoma cell line, qHTS therapeutic library screen (AID 1346987); note: nearly all actives have a fitted effect of over 65% in size; note: potency is the fitted concentration of half-maximal effect
Outline: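 Luminescence from CellTiter-Glo, read 5 min after addition, quantified survival of KB-8-5-11 (P-gp-overexpressing) cells exposed to compounds for 72 h. AC50 was derived from concentration-response curves.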

[4] = qHTS of pediatric cancer cell lines to identify multiple opportunities for drug repurposing: Primary screen for TC32 cells (AID 1347089); note: nearly all actives have a fitted effect of over 60% in size
Outline: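 A viability screen of TC32 cells was run over 48 h, with primary MIPE doses spanning 0.78 nM–46 µM and NPC doses 0.59 nM–46 µM. ATP luminescence (CellTiter-Glo) served as the read-out.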

[5] = qHTS of pediatric cancer cell lines to identify multiple opportunities for drug repurposing: Primary screen for DAOY cells (AID 1347090); note: nearly all actives have a fitted effect of over 55% in size; note: potency is the fitted concentration of half-maximal effect
Outline: (§1)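 Eight- or eleven-point concentration series, 48 h treatment at 37 degrees C in growth media; readout CellTiter-Glo luminescence. Potency and efficacy were taken from the concentration-response curves.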

[6] = qHTS of pediatric cancer cell lines to identify multiple opportunities for drug repurposing: Primary screen for SJ-GBM2 cells (AID 1347091); note: potency is the fitted concentration of half-maximal effect
Outline: as §1

[7] = qHTS assay to identify small molecule inhibitors of chordoma cells - UCH-2 (AID 1259356); note: series mostly up to about 46 µM
[8] = target: Atrial natriuretic peptide receptor 1 (Homo sapiens) (UniProt P16066); test: Natriuretic polypeptide receptor (hNpr1) antagonism - Pilot screen (AID 1347049; calls by dose curve;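 note: HEK293 cells with hNpr1 and GloSensor cGMP luciferase stimulated by 0.1 nM hNppA; agonist-evoked cGMP luminescence read 20 min after hNppA addition; series mostly up to about 58 µM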)
Chain of Atrial natriuretic peptide receptor 1 (Homo sapiens) (P16066 whole entry, looked up): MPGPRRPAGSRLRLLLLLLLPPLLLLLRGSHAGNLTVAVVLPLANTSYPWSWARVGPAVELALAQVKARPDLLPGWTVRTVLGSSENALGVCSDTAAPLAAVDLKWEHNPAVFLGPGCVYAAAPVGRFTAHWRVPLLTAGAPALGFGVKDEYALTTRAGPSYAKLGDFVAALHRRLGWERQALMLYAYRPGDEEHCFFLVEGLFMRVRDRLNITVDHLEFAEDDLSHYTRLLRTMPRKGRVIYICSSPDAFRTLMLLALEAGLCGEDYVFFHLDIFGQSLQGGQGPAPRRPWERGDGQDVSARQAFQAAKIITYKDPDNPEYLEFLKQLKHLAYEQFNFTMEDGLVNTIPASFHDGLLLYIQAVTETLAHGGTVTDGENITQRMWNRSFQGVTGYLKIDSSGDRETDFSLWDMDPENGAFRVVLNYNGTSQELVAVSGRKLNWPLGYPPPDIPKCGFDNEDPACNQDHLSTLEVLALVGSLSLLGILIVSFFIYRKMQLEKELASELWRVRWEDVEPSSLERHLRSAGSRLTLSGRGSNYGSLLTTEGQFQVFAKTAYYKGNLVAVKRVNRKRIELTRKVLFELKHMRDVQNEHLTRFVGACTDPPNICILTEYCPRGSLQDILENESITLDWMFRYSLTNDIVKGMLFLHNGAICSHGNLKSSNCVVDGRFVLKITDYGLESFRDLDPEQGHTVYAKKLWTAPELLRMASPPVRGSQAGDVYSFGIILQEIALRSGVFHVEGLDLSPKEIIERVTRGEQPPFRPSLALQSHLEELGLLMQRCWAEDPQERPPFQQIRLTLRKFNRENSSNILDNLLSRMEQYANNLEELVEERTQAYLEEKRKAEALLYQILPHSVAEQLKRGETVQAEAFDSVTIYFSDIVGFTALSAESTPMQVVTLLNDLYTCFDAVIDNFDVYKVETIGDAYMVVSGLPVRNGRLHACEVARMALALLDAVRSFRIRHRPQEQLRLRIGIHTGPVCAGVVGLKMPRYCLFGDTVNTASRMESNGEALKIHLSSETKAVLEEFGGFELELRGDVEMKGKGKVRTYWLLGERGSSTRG
Outline: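 Cells expressing receptor plus cGMP biosensor are seeded and incubated overnight at 37C, then loaded with GloSensor reagent (2% final) at room temperature for 2 h. Library compounds go on for 30 min. A pre-read precedes agonist (hNppA, 0.1 nM final) and a 20-min readout.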

[9] = target: Atrial natriuretic peptide receptor 2 (Homo sapiens) (UniProt P20594); test: Natriuretic polypeptide receptor (hNpr2) antagonism - Pilot subtype selectivity assay (AID 1347050; calls by dose curve)
Chain of Atrial natriuretic peptide receptor 2 (Homo sapiens) (P20594 whole entry, looked up): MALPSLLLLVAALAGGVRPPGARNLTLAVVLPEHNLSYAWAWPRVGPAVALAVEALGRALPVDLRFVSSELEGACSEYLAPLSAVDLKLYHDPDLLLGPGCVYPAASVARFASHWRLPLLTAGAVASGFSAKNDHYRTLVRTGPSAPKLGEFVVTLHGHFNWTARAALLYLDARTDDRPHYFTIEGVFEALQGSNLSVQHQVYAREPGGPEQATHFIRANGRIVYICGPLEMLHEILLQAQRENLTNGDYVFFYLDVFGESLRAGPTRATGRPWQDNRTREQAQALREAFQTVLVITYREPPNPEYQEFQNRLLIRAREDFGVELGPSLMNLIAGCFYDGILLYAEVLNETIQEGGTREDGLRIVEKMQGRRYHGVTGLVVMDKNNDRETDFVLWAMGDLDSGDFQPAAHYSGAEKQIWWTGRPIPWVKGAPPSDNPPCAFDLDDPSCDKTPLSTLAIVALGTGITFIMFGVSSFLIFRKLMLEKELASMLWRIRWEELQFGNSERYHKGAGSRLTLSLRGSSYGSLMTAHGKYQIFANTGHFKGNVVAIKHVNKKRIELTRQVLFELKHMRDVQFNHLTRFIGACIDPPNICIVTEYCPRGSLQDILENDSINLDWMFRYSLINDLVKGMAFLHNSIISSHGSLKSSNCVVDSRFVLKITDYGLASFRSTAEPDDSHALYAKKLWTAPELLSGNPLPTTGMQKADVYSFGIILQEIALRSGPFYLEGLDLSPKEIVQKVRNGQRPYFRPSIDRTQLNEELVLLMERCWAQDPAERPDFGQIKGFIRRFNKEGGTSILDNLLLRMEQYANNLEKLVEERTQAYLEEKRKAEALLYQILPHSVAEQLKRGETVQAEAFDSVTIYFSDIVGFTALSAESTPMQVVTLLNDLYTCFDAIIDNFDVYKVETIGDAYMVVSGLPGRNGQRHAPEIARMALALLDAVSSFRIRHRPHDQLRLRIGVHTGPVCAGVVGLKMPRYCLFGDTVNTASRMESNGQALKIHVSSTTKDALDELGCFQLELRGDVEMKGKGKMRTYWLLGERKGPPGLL
Outline: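 Read-out: GloSensor luminescence (CCD imager), baseline vs post-stimulation. HEK293 cells expressing hNpr2; compounds pre-incubated 30-50 min at ambient temperature; hNppC 1 nM final, 20 min.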

[10] = NS1 protein of Zika virus - qHTS assay to identify small molecule inhibitors in human HEK 293 cells (AID 1347053); note: series mostly up to about 46 µM; nearly all actives have a fitted effect of over 55% in size
Outline: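 In this cell-based screen, HEK 293 cultures received compound for one hour before Zika MR766 at MOI = 0.5. NS1 was quantified 24 hours later by TR-FRET, normalized to virus-free wells and infected wells.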

[11] = target: T1, Tyrosine-protein phosphatase non-receptor type substrate 1 (Homo sapiens) + Leukocyte surface antigen CD47 (Homo sapiens) (UniProt P78324+Q08722); test: CD47-SIRPalpha protein protein interaction - LANCE assay qHTS validation (AID 1347057; active = well fitted curve in the direction sought with a large enough effect in the signal ratio, with a control signal flat, not every such curve was filed as active; the % refers to the signal ratio; note: series mostly up to about 38 µM)
T1 sequence (P78324 whole entry, looked up, the tested form may be a part): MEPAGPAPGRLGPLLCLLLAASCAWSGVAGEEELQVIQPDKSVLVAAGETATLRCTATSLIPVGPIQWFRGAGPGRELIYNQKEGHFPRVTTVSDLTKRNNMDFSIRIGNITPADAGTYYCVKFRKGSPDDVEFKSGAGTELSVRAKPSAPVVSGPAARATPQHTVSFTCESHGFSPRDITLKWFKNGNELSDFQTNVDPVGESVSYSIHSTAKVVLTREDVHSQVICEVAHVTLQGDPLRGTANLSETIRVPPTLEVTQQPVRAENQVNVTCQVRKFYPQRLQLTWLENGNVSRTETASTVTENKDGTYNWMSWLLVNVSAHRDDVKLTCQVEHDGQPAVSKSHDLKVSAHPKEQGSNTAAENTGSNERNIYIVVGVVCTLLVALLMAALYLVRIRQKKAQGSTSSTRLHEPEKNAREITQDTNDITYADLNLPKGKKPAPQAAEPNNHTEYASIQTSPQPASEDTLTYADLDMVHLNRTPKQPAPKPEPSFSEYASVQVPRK
T1 sequence (Q08722 whole entry, looked up, the tested form may be a part): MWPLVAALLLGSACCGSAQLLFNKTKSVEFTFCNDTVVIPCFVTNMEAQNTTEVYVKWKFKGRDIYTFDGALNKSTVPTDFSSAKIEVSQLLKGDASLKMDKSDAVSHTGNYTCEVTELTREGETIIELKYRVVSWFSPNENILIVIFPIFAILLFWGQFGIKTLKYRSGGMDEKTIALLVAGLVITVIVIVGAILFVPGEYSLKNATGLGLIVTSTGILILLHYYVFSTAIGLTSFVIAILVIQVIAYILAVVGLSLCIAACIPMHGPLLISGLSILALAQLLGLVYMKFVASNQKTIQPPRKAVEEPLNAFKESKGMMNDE
Outline: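 Inhibition of soluble CD47/SIRPalpha ectodomain association by titrated compounds, measured as 665/615 nm time-resolved FRET ratio after sequential 30 min room-temperature incubations.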

[12] = target: T1, Tyrosine-protein phosphatase non-receptor type substrate 1 (Homo sapiens) + Leukocyte surface antigen CD47 (Homo sapiens); test: CD47-SIRPalpha protein protein interaction - HTRF assay qHTS validation (AID 1347058; active = well fitted curve in the direction sought with a large enough effect in the signal ratio, not every such curve was filed as active; the % refers to the signal ratio; note: series mostly up to about 38 µM)
Outline: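 Soluble extracellular domains (6His-CD47, Avi-tag-biotinylated SIRPalpha) in PBS pH 7.4 with 0.05% IGEPAL CA-630. Compounds were preincubated 30 min at RT with CD47 and anti-His-Eu, then SIRPalpha and SAV-XL665 were added. TR-FRET 665/615 ratio.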

[13] = target: T1, Tyrosine-protein phosphatase non-receptor type substrate 1 (Homo sapiens) + Leukocyte surface antigen CD47 (Homo sapiens); test: CD47-SIRPalpha protein protein interaction - Alpha assay qHTS validation (AID 1347059);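 note: bead proximity luminescence from CD47 binding SIRPalpha after compound preincubation with SIRPalpha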
Outline: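 In PBS (pH 7.4) with 0.05% IGEPAL CA-630, compound is preincubated with biotin-Avi-SIRPalpha ectodomain before His-CD47 ectodomain and affinity beads are added. Light-protected room-temperature incubations; AlphaScreen readout.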

[14] = target: Parathyroid hormone/parathyroid hormone-related peptide receptor (Homo sapiens) (UniProt Q03431); test: qHTS for PTHR1 Agonists: Optimization Screen against the NCGC LOPAC library (AID 1347079);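 note: GloSensor cAMP luminescence in HEK-293 GP2 cells expressing human PTHR1 with IBMX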
Chain of Parathyroid hormone/parathyroid hormone-related peptide receptor (Homo sapiens) (Q03431 whole entry, looked up): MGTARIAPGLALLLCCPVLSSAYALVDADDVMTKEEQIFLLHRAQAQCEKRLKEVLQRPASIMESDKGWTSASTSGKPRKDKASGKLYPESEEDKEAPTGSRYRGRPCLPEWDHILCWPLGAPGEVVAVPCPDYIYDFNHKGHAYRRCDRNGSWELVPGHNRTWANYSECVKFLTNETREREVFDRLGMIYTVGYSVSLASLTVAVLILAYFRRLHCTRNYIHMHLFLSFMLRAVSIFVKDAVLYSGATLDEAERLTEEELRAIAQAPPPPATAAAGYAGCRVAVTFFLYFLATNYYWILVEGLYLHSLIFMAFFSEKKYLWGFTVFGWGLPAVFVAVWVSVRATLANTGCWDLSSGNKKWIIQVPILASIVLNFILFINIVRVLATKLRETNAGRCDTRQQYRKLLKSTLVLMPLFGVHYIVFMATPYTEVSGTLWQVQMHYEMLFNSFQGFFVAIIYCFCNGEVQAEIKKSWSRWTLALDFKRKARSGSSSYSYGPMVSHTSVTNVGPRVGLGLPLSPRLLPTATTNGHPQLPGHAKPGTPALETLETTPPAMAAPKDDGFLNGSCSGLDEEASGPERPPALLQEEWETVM
Outline: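 HEK-293 GP2 cells, PTHR1 + GloSensor cAMP; 3000 cells/well, o/n. Luciferin + IBMX 0.5mM each (stock), 1 hr 37C. Cpd titration, 1 hr 37C. Lum after 15 min RT. Ctrl M-PTH(1-15) top 10uM.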

[15] = Natriuretic polypeptide receptor (hNpr1) antagonism - Pilot counterscreen GloSensor control cell line (AID 1347045; calls by dose curve; note: series mostly up to about 38 µM)
Outline: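 Cells were first seeded and incubated overnight at 37C, then loaded with 2% GloSensor substrate for 2 h. Compounds were added for 30 min at room temperature, followed by a baseline read, 50 uM SNP and a final read after 20 min.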

Structure (SMILES) | Potency [1] | Potency [2] | Potency [3] | Potency [4] | Potency [5] | Potency [6] | outcome [7] | outcome [8] | outcome [9] | Potency [10] | outcome [11] | outcome [12] | outcome [13] | outcome [14] | Potency [15]
CN1CCN(CCOc2cc(OC3CCOCC3)c3c(Nc4c(Cl)ccc5c4OCO5)ncnc3c2)CC1 | inactive | 29.6 µM (active) | inactive | inactive | 18.7 µM (active) | 9.35 µM (active) | – | – | – | – | – | – | – | – | –
O=c1cc(CN2CCOCC2)occ1OCCCCCSc1ccnc2cc(C(F)(F)F)ccc12 | inactive | 18.7 µM (active) | 10.3 µM (active) | inactive | – | 1.32 µM (active) | – | – | – | – | – | – | – | – | –
NC(N)=Nc1nc(CSCC/C(N)=N/S(N)(=O)=O)cs1 | inactive | – | inactive | inactive | inactive | inactive | inactive | inactive | inactive | inactive | inactive | inactive | inactive | inactive | –
CC(C)NCC(O)COc1cccc2[nH]ccc12 (configuration not stated) | inactive | – | inactive | inactive | inactive | inactive | inactive | inactive | inactive | inactive | inactive | inactive | inactive | inactive | inactive
CN(C)CCC(c1ccccc1)c1ccccn1 (configuration not stated) | inactive | – | inactive | inactive | inactive | inactive | inactive | inactive | inactive | inactive | inactive | inactive | inactive | inactive | inactive
CCOC(CN1C(=O)[C@](CC(=O)Nc2ccc(C)cc2)(NC(=O)Nc2ccc(C)cc2)c2ccccc21)OCC | inactive | inactive | – | inactive | – | – | – | – | – | – | – | – | – | – | –
NCCS | inactive | – | inactive | inactive | inactive | inactive | inactive | inactive | inactive | inactive | inactive | inactive | inactive | inactive | inactive
N[C@@]1(C(=O)O)CS(=O)(=O)[C@H]2[C@H](C(=O)O)[C@H]21 | inactive | 18.7 µM (active) | inactive | inactive | inactive | inactive | – | – | – | inactive | – | – | – | – | –
Cn1c(N2CCCCS2(=O)=O)nc(C(=O)NCc2ccc(F)cc2)c(O)c1=O | inactive | 23.5 µM (active) | inactive | inactive | inactive | inactive | – | – | – | inactive | – | – | – | – | –
CC1=C(/C=C/C(C)=C/C=C/C(C)=C/C(=O)Nc2ccc(O)cc2)C(C)(C)CCC1 | inactive | – | 23.1 µM (active) | – | – | – | inactive | inactive | inactive | – | inactive | inactive | – | inactive | inactive
Cc1nnc(C(C)C)n1C1C[C@H]2CC[C@@H](C1)N2CC[C@H](NC(=O)C1CCC(F)(F)CC1)c1ccccc1 (some centres not stated) | inactive | 26.4 µM (active) | inactive | inactive | – | inactive | – | – | – | inactive | – | – | – | – | –
O=C1NC(=O)C(c2ccccc2)(c2ccccc2)N1 | inactive | – | inactive | inactive | inactive | inactive | inactive | inactive | inactive | inactive | inactive | inactive | inactive | inactive | inactive
CC(C)(C)NC(=O)Nc1cccc(Nc2ncc(F)c(NC(C)(C)CO)n2)c1 | inactive | 2.35 µM (active) | – | – | inactive | – | – | – | – | inactive | – | – | – | – | –
CC(=O)c1ccc(S(=O)(=O)NC(=O)NC2CCCCC2)cc1 | inactive | – | inactive | inactive | inactive | inactive | inactive | inactive | inactive | inactive | inactive | inactive | inactive | inactive | inactive
O=C1NCC2(CCN(CCc3ccccc3)CC2)O1 | inactive | – | inactive | inactive | inactive | inactive | inactive | inactive | inactive | inactive | inactive | inactive | inactive | inactive | inactive
N#C[C@H]1C[C@H]2C[C@@H]2N1C(=O)[C@@H](N)C12CC3CC(CC(O)(C3)C1)C2 | inactive | 16.6 µM (active) | – | inactive | inactive | inactive | – | – | – | inactive | – | – | – | – | –
N#CC1(c2ccc(NC(=O)c3cccnc3NCc3ccncc3)cc2)CCCC1 | 18.7 µM (active) | inactive | inactive | inactive | inactive | inactive | – | – | – | inactive | – | – | – | – | –
